From PubChem BioAssay AID1159580 (chemical genetic matrix, 2015)
In all, about 5,500 compounds went through this assay and about 2,000 (36%) were called active. About 18% were inconclusive and are not listed. Some of the results follow. Values without a mark were called inactive. Cut-off read from the data, not from the text of the source: active = normalized growth mostly below about 0.91 (no sharp cut-off); inconclusive = no clear call, values can overlap the other calls; inactive = mostly above about 0.92.

Assay: chemical genetic growth profiling, strain panel (AID 1159580);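 note: tested at 20 µM; growth read once vehicle control cultures reached saturation at 30 °C; 1 = growth at the plate median or of vehicle wells; lower values mean less growth of the strain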
Conditions: growth OD
[1] = S. cerevisiae deletion strains, locus YDL101C, strain DUN1, stronger effect = lower value
[2] = S. cerevisiae deletion strains, locus YHR030C, strain SLT2, stronger effect = lower value
[3] = S. cerevisiae deletion strains, locus YAL013W, strain DEP1, stronger effect = lower value
[4] = S. cerevisiae deletion strains, locus YBR229C, strain ROT2, stronger effect = lower value
[5] = S. cerevisiae deletion strains, locus YDR150W, strain NUM1, stronger effect = lower value
[6] = S. cerevisiae deletion strains, locus YEL061C, strain CIN8, stronger effect = lower value
[7] = S. cerevisiae deletion strains, locus YGR078C, strain PAC10, stronger effect = lower value
[8] = S. cerevisiae deletion strains, locus YHR087W, strain rtc3, stronger effect = lower value
[9] = S. cerevisiae deletion strains, locus YJR043C, strain POL32, stronger effect = lower value
[10] = S. cerevisiae deletion strains, locus YJR075W, strain HOC1, stronger effect = lower value
[11] = S. cerevisiae deletion strains, locus YLR039C, strain RIC1, stronger effect = lower value
[12] = S. cerevisiae deletion strains, locus YLR058C, strain SHM2 (second series), stronger effect = lower value
[13] = S. cerevisiae deletion strains, locus YLR085C, strain ARP6, stronger effect = lower value
[14] = S. cerevisiae deletion strains, locus YLR262C, strain YPT6, stronger effect = lower value
[15] = S. cerevisiae deletion strains, locus YML094W, strain GIM5, stronger effect = lower value
[16] = S. cerevisiae deletion strains, locus YMR219W, strain ESC1, stronger effect = lower value
[17] = S. cerevisiae deletion strains, locus YMR263W, strain SAP30, stronger effect = lower value
[18] = S. cerevisiae deletion strains, locus YNL153C, strain GIM3, stronger effect = lower value
[19] = S. cerevisiae deletion strains, locus YNL298W, strain CLA4 (second series), stronger effect = lower value
[20] = S. cerevisiae deletion strains, locus YNL322C, strain KRE1, stronger effect = lower value
[21] = S. cerevisiae deletion strains, locus YNR030W, strain Alg12, stronger effect = lower value
[22] = S. cerevisiae deletion strains, locus YPL055C, strain LGE1, stronger effect = lower value
[23] = S. cerevisiae deletion strains, locus YPL241C, strain CIN2, stronger effect = lower value
[24] = S. cerevisiae deletion strains, locus YPR135W, strain CTF4, stronger effect = lower value

SMILES: O=[N+]([O-])c1ccc(Sc2ccccc2)cc1O
- normalized growth (S. cerevisiae deletion strains, locus YAR019C, strain CDC15, stronger effect = lower value): 0.915
- normalized growth (S. cerevisiae deletion strains, locus YBL105C, strain PKC1, stronger effect = lower value): 0.925
- normalized growth (S. cerevisiae deletion strains, locus YBR135W, strain CKS1, stronger effect = lower value): 0.927
- normalized growth (S. cerevisiae deletion strains, locus YBR136W, strain MEC1, stronger effect = lower value): 0.924
- normalized growth (S. cerevisiae deletion strains, locus YBR160W, strain CDC28, stronger effect = lower value): 0.929
- normalized growth (S. cerevisiae deletion strains, locus YDL017W, strain CDC7, stronger effect = lower value): 0.929
- normalized growth (S. cerevisiae deletion strains, locus YDL028C, strain MPS1, stronger effect = lower value): 0.931
- normalized growth [1]: 0.914
- normalized growth (S. cerevisiae deletion strains, locus YDL108W, strain KIN28, stronger effect = lower value): 0.927
- normalized growth (S. cerevisiae deletion strains, locus YDL132W, strain cdc53, stronger effect = lower value): 0.909
- normalized growth (S. cerevisiae deletion strains, locus YDL214C, strain PRR2, stronger effect = lower value): 0.823
- normalized growth (S. cerevisiae deletion strains, locus YDR052C, strain DBF4, stronger effect = lower value): 0.943
- normalized growth (S. cerevisiae deletion strains, locus YDR054C, strain cdc34, stronger effect = lower value): 0.899
- normalized growth (S. cerevisiae deletion strains, locus YDR226W, strain ADK1, stronger effect = lower value): 0.958
- normalized growth (S. cerevisiae deletion strains, locus YDR477W, strain SNF1, stronger effect = lower value): 0.844
- normalized growth (S. cerevisiae deletion strains, locus YER123W, strain YCK3, stronger effect = lower value): 0.78
- normalized growth (S. cerevisiae deletion strains, locus YER133W, strain GLC7, stronger effect = lower value): 0.831
- normalized growth (S. cerevisiae deletion strains, locus YFL009W, strain cdc4, stronger effect = lower value): 0.91
- normalized growth (S. cerevisiae deletion strains, locus YFL029C, strain CAK1, stronger effect = lower value): 0.928
- normalized growth (S. cerevisiae deletion strains, locus YFR003C, strain YPI1, stronger effect = lower value): 0.928
- normalized growth (S. cerevisiae deletion strains, locus YFR019W, strain FAB1, stronger effect = lower value): 0.895
- normalized growth (S. cerevisiae deletion strains, locus YFR028C, strain CDC14, stronger effect = lower value): 0.959
- normalized growth (S. cerevisiae deletion strains, locus YGR040W, strain KSS1, stronger effect = lower value): 0.84
- normalized growth (S. cerevisiae deletion strains, locus YGR052W, strain FMP48, stronger effect = lower value): 0.817
- normalized growth (S. cerevisiae deletion strains, locus YGR092W, strain DBF2, stronger effect = lower value): 0.709
- normalized growth [2]: 0.904
- normalized growth (S. cerevisiae deletion strains, locus YHR079C, strain IRE1, stronger effect = lower value): 0.812
- normalized growth (S. cerevisiae deletion strains, locus YHR082C, strain KSP1, stronger effect = lower value): 0.838
- normalized growth (S. cerevisiae deletion strains, locus YHR205W, strain SCH9, stronger effect = lower value): 0.864
- normalized growth (S. cerevisiae deletion strains, locus YIL147C, strain SLN1, stronger effect = lower value): 0.923
- normalized growth (S. cerevisiae deletion strains, locus YJL095W, strain BCK1, stronger effect = lower value): 0.806
- normalized growth (S. cerevisiae deletion strains, locus YJL128C, strain PBS2, stronger effect = lower value): 0.843
- normalized growth (S. cerevisiae deletion strains, locus YJL157C, strain FAR1, stronger effect = lower value): 0.796
- normalized growth (S. cerevisiae deletion strains, locus YJR016C, strain ILV3, stronger effect = lower value): 0.913
- normalized growth (S. cerevisiae deletion strains, locus YJR066W, strain TOR1 (second series), stronger effect = lower value): 0.834
- normalized growth (S. cerevisiae deletion strains, locus YJR066W, strain TOR1, stronger effect = lower value): 0.827
- normalized growth (S. cerevisiae deletion strains, locus YKL048C, strain ELM1, stronger effect = lower value): 0.878
- normalized growth (S. cerevisiae deletion strains, locus YKL067W, strain YNK1, stronger effect = lower value): 0.821
- normalized growth (S. cerevisiae deletion strains, locus YKL101W, strain HSL1, stronger effect = lower value): 0.862
- normalized growth (S. cerevisiae deletion strains, locus YKL193C, strain SDS22, stronger effect = lower value): 0.921
- normalized growth (S. cerevisiae deletion strains, locus YKL203C, strain TOR2, stronger effect = lower value): 0.871
- normalized growth (S. cerevisiae deletion strains, locus YLR113W, strain HOG1, stronger effect = lower value): 0.736 (active)
- normalized growth (S. cerevisiae deletion strains, locus YLR133W, strain CKI1, stronger effect = lower value): 0.85
- normalized growth (S. cerevisiae deletion strains, locus YLR403W, strain SFP1, stronger effect = lower value): 0.8
- normalized growth (S. cerevisiae deletion strains, locus YML070W, strain DAK1, stronger effect = lower value): 0.824
- normalized growth (S. cerevisiae deletion strains, locus YMR001C, strain CDC5, stronger effect = lower value): 0.919
- normalized growth (S. cerevisiae deletion strains, locus YMR205C, strain PFK2 (second series), stronger effect = lower value): 0.824
- normalized growth (S. cerevisiae deletion strains, locus YMR277W, strain FCP1, stronger effect = lower value): 0.917
- normalized growth (S. cerevisiae deletion strains, locus YNL006W, strain LST8, stronger effect = lower value): 0.925
- normalized growth (S. cerevisiae deletion strains, locus YNL020C, strain ARK1, stronger effect = lower value): 0.837
- normalized growth (S. cerevisiae deletion strains, locus YNL161W, strain CBK1, stronger effect = lower value): 0.922
- normalized growth (S. cerevisiae deletion strains, locus YNL183C, strain NPR1, stronger effect = lower value): 0.828
- normalized growth (S. cerevisiae deletion strains, locus YNL207W, strain RIO2, stronger effect = lower value): 0.912
- normalized growth (S. cerevisiae deletion strains, locus YNL222W, strain SSU72, stronger effect = lower value): 0.924
- normalized growth (S. cerevisiae deletion strains, locus YNL307C, strain MCK1 (second series), stronger effect = lower value): 0.836
- normalized growth (S. cerevisiae deletion strains, locus YOL078W, strain AVO1, stronger effect = lower value): 0.903
- normalized growth (S. cerevisiae deletion strains, locus YOL136C, strain PFK27, stronger effect = lower value): 0.816
- normalized growth (S. cerevisiae deletion strains, locus YOR061W, strain CKA2, stronger effect = lower value): 0.817
- normalized growth (S. cerevisiae deletion strains, locus YOR119C, strain RIO1, stronger effect = lower value): 0.892
- normalized growth (S. cerevisiae deletion strains, locus YOR231W, strain MKK1, stronger effect = lower value): 0.806
- normalized growth (S. cerevisiae deletion strains, locus YOR329C, strain SCD5, stronger effect = lower value): 0.92
- normalized growth (S. cerevisiae deletion strains, locus YPL031C, strain PHO85, stronger effect = lower value): 0.807
- normalized growth (S. cerevisiae deletion strains, locus YPL153C, strain RAD53, stronger effect = lower value): 0.828
- normalized growth (S. cerevisiae deletion strains, locus YPL204W, strain HRR25, stronger effect = lower value): 0.798
- normalized growth (S. cerevisiae deletion strains, locus YPL209C, strain IPL1, stronger effect = lower value): 0.923
- normalized growth (S. cerevisiae deletion strains, locus YPL256C, strain CLN2, stronger effect = lower value): 0.895
- normalized growth (S. cerevisiae deletion strains, locus YPR025C, strain CCL1, stronger effect = lower value): 0.924
- normalized growth (S. cerevisiae deletion strains, locus YPR106W, strain ISR1, stronger effect = lower value): 0.875 (active)
- normalized growth (S. cerevisiae deletion strains, locus YPR111W, strain DBF20, stronger effect = lower value): 0.89
- normalized growth (S. cerevisiae deletion strains, strain NNK1, stronger effect = lower value): 0.892
- normalized growth (S. cerevisiae deletion strains, strain TSCII, stronger effect = lower value): 0.906

SMILES: O=C(O)c1ccccc1Sc1c(C(=O)O)cc([N+](=O)[O-])cc1[N+](=O)[O-]
- normalized growth [3]: 1.01
- normalized growth [4]: 1.01
- normalized growth [1]: 1.02
- normalized growth (S. cerevisiae deletion strains, locus YDL134C, strain PPH21, stronger effect = lower value): 0.976
- normalized growth [5]: 0.988
- normalized growth [6]: 0.994
- normalized growth [7]: 1.01
- normalized growth [2]: 1.01
- normalized growth [8]: 0.993
- normalized growth [9]: 1
- normalized growth [10]: 1
- normalized growth [11]: 1
- normalized growth [12]: 0.994
- normalized growth [13]: 0.989
- normalized growth [14]: 0.984
- normalized growth [15]: 1.08
- normalized growth [16]: 1.01
- normalized growth [17]: 0.994
- normalized growth [18]: 1.03
- normalized growth [19]: 0.964
- normalized growth [20]: 1.02
- normalized growth [21]: 1.01
- normalized growth [22]: 1.02
- normalized growth [23]: 1.08
- normalized growth [24]: 1.09

SMILES: O=[N+]([O-])c1cc(Cl)c(Sc2ccccc2)cc1Sc1ccccc1
- normalized growth [3]: 0.995
- normalized growth [4]: 0.999
- normalized growth (S. cerevisiae deletion strains, locus YCL061C, strain MRC1, stronger effect = lower value): 0.974
- normalized growth [1]: 1.01
- normalized growth [5]: 0.983
- normalized growth [6]: 0.998
- normalized growth [7]: 0.999
- normalized growth [2]: 0.922
- normalized growth [8]: 0.998
- normalized growth (S. cerevisiae deletion strains, locus YJL187C, strain SWE1, stronger effect = lower value): 1.03
- normalized growth [9]: 0.992
- normalized growth [10]: 0.994
- normalized growth [11]: 0.998
- normalized growth [12]: 0.992
- normalized growth [13]: 1.03
- normalized growth [14]: 0.909
- normalized growth [15]: 1.03
- normalized growth [16]: 1.01
- normalized growth [17]: 1.01
- normalized growth [18]: 0.993
- normalized growth [19]: 1.01
- normalized growth [20]: 1.01
- normalized growth [21]: 0.977
- normalized growth (S. cerevisiae deletion strains, locus YOL006C, strain TOP1, stronger effect = lower value): 0.998
- normalized growth [22]: 1.01
- normalized growth [23]: 1.01
- normalized growth [24]: 0.925
- normalized growth (S. cerevisiae strains, strain wild type, stronger effect = lower value): 1.01
